# Measured values taken from the supplement of paper PMC8728848.
# The full list was thinned out, with the strongest signals kept by preference.
# B1: PX14351B-bth-512-36-512 (Bacteroides thetaiotaomicron) (protein)
# chain: ASETQQWKTLEDTRSALMGVYGLTRAALADNNTHWICGDLRKGDFTVYKRSDLQAVSDNELNKPYDLLKKVSNWRRFYAVINAASVFMEKAPRTVELDRSYSEQNLKYDIAQVRALRAFAYFYMVRIWGDVPLVTYSYDNGTFPSMPRTDAQTVLSYAKAELLTAIEDLPYQYGTQTNLYYGSYGAQWQGKLFNKLSAYSVLAHICAWQGNYAEAETYSAFIIDHASEINAKYTSIADLTSETGLFYSNASVKGSRILGFNFAHNDNEATQSGHLEQLTLAYPLVQKSYPEIYISKDSLFSIFTNFDDLRFGIIDTIKYSSYYVQNLNEETPVFSKIKIIQDGSAKDNDFGVFGSSIVFTRLEDITLLRAEALCALNRSTEAVSYLNMIRTNRGLREVSFKKDFGNNRESLIAEIFEERRRELMGEGWRWYDLVRRQKLMKDNEAFLRLISSGGIYWPVSEDIITANSQIEQNEFWK
# How the values were obtained:
# Test in all cases: glycan array binding signal (z-score within array); higher = stronger binding
# Conditions in all cases: glycan notation: IUPAC condensed, linker removed
# Fuc(a1-2)Gal(b1-4)Glc = target: Fuc(a1-2)Gal(b1-4)Glc
# In short: (§1)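 Glycan array data were curated from 3228 arrays in the Consortium for Functional Glycomics database and kept only where the protein sequence was available. Glycan names were converted to IUPAC-condensed notation, and columns mapping to the same glycan were averaged. The binding signal is a within-array Z-score, averaged across arrays of the same protein sequence at different concentrations or buffers and across linkers. Negative Z-scores can be read as non-binding.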
# [1] = target: Fuc(a1-2)Gal(b1-4)[Fuc(a1-3)]GlcNAc(b1-3)[Neu5Ac(a2-6)Gal(b1-4)GlcNAc(b1-6)]Gal(b1-4)Glc
# In short: as §1
# [2] = target: Fuc(a1-2)Gal6S(b1-4)Glc6S
# In short: as §1
# [3] = target: Fuc(a1-2)[GalNAc(a1-3)]Gal(b1-4)GlcNAc(b1-2)Man(a1-3)[Fuc(a1-2)[GalNAc(a1-3)]Gal(b1-4)GlcNAc(b1-2)Man(a1-6)]Man(b1-4)GlcNAc(b1-4)GlcNAc
# In short: as §1
# [4] = target: Fuc(a1-3)[Gal(b1-4)]GlcNAc(b1-3)Gal(b1-4)[Fuc(a1-3)]GlcNAc(b1-3)Gal(b1-4)[Fuc(a1-3)]GlcNAc
# In short: as §1
# [5] = target: Fuc(a1-3)[GalNAc(b1-4)]GlcNAc6S
# In short: as §1
# [6] = target: Gal(a1-3)Gal(b1-3)[Fuc(a1-4)]GlcNAc(b1-2)Man(a1-3)[Gal(a1-3)Gal(b1-3)[Fuc(a1-4)]GlcNAc(b1-2)Man(a1-6)]Man(b1-4)GlcNAc(b1-4)GlcNAc
# In short: as §1
# [7] = target: Gal(a1-3)Gal(b1-4)GlcNAc(b1-2)Man
# In short: as §1
# [8] = target: Gal(a1-3)Gal(b1-4)GlcNAc(b1-3)GalNAc
# In short: as §1
# [9] = target: Gal(a1-3)Gal(b1-4)GlcNAc(b1-6)GalNAc
# In short: as §1
# Gal(b1-3)Gal = target: Gal(b1-3)Gal
# In short: as §1
# Gal(b1-3)GalNAc = target: Gal(b1-3)GalNAc
# In short: as §1
# [10] = target: Gal(b1-3)GalNAc(a1-3)[Fuc(a1-2)]Gal(b1-4)GlcNAc
# In short: as §1
# [11] = target: Gal(b1-3)GlcNAc(a1-6)Gal(b1-4)GlcNAc
# In short: as §1
# [12] = target: Gal(b1-3)GlcNAc(b1-3)Gal(b1-3)GlcNAc
# In short: as §1
# [13] = target: Gal(b1-3)GlcNAc(b1-3)Gal(b1-4)GlcNAc(b1-2)[Gal(b1-3)GlcNAc(b1-3)Gal(b1-4)GlcNAc(b1-6)]Man(a1-6)[Gal(b1-3)GlcNAc(b1-3)Gal(b1-4)GlcNAc(b1-2)Man(a1-3)]Man(b1-4)GlcNAc(b1-4)[Fuc(a1-6)]GlcNAc
# In short: as §1
# [14] = target: Gal(b1-3)[Neu5Ac(a2-6)]GlcNAc(b1-4)Gal(b1-4)Glc
# In short: as §1
# [15] = target: Gal(b1-4)GlcNAc(b1-2)Man(a1-6)[Man(a1-3)]Man(b1-4)GlcNAc(b1-4)GlcNAc
# In short: as §1
# [16] = target: Gal(b1-4)GlcNAc(b1-2)[Gal(b1-4)GlcNAc(b1-6)]Man(a1-6)[Gal(b1-4)GlcNAc(b1-2)Man(a1-3)]Man(b1-4)GlcNAc(b1-4)[Fuc(a1-6)]GlcNAc
# In short: as §1
# [17] = target: Gal(b1-4)GlcNAc(b1-3)Gal(b1-4)Glc
# In short: as §1
# [18] = target: Gal(b1-4)GlcNAc(b1-3)Gal(b1-4)GlcNAc(b1-2)[Gal(b1-4)GlcNAc(b1-3)Gal(b1-4)GlcNAc(b1-6)]Man(a1-6)[Gal(b1-4)GlcNAc(b1-3)Gal(b1-4)GlcNAc(b1-2)Man(a1-3)]Man(b1-4)GlcNAc(b1-4)GlcNAc
# In short: as §1
# [19] = target: Gal(b1-4)GlcNAc(b1-3)Gal(b1-4)GlcNAc(b1-2)[Gal(b1-4)GlcNAc(b1-3)Gal(b1-4)GlcNAc(b1-6)]Man(a1-6)[Gal(b1-4)GlcNAc(b1-3)Gal(b1-4)GlcNAc(b1-2)Man(a1-3)]Man(b1-4)GlcNAc(b1-4)[Fuc(a1-6)]GlcNAc
# In short: as §1
# [20] = target: Gal(b1-4)GlcNAc(b1-3)Gal(b1-4)GlcNAc(b1-3)Gal(b1-4)GlcNAc(b1-2)Man(a1-3)[Gal(b1-4)GlcNAc(b1-3)Gal(b1-4)GlcNAc(b1-3)Gal(b1-4)GlcNAc(b1-2)Man(a1-6)]Man(b1-4)GlcNAc(b1-4)GlcNAc
# In short: as §1
# [21] = target: Gal(b1-4)GlcNAc(b1-3)Gal(b1-4)GlcNAc(b1-3)Gal(b1-4)GlcNAc(b1-3)Gal(b1-4)GlcNAc(b1-3)Gal(b1-4)GlcNAc(b1-2)[Gal(b1-4)GlcNAc(b1-3)Gal(b1-4)GlcNAc(b1-3)Gal(b1-4)GlcNAc(b1-3)Gal(b1-4)GlcNAc(b1-3)Gal(b1-4)GlcNAc(b1-6)]Man(a1-6)[Gal(b1-4)GlcNAc(b1-3)Gal(b1-4)GlcNAc(b1-3)Gal(b1-4)GlcNAc(b1-3)Gal(b1-4)GlcNAc(b1-3)Gal(b1-4)GlcNAc(b1-2)Man(a1-3)]Man(b1-4)GlcNAc(b1-4)[Fuc(a1-6)]GlcNAc
# In short: as §1
# [22] = target: Gal(b1-4)GlcNAc(b1-3)GalNAc
# In short: as §1
# [23] = target: Gal(b1-4)GlcNAc(b1-6)[Gal(b1-4)GlcNAc(b1-3)]GalNAc
# In short: as §1
# Gal3S(b1-4)Glc = target: Gal3S(b1-4)Glc
# In short: as §1
# Gal6S(b1-4)GlcNAc6S = target: Gal6S(b1-4)GlcNAc6S
# In short: as §1
# GlcA(b1-3)Gal = target: GlcA(b1-3)Gal
# In short: as §1
# [24] = target: GlcA3S(b1-3)Gal(b1-4)GlcNAc(b1-3)Gal(b1-4)Glc
# In short: as §1
# [25] = target: GlcNAc(a1-4)Gal(b1-4)GlcNAc(b1-3)Gal(b1-4)[Fuc(a1-3)]GlcNAc(b1-3)Gal(b1-4)[Fuc(a1-3)]GlcNAc
# In short: as §1
# [26] = target: GlcNAc(b1-2)[GlcNAc(b1-6)]Man(a1-6)[GlcNAc(b1-2)Man(a1-3)]Man(b1-4)GlcNAc(b1-4)GlcNAc
# In short: as §1
# [27] = target: GlcNAc(b1-3)Gal(b1-3)GalNAc
# In short: as §1
# [28] = target: GlcNAc(b1-3)Gal(b1-4)GlcNAc(b1-3)Gal(b1-4)GlcNAc(b1-3)Gal(b1-4)GlcNAc(b1-2)Man(a1-3)[GlcNAc(b1-3)Gal(b1-4)GlcNAc(b1-3)Gal(b1-4)GlcNAc(b1-3)Gal(b1-4)GlcNAc(b1-2)Man(a1-6)]Man(b1-4)GlcNAc(b1-4)GlcNAc
# In short: as §1
# [29] = target: GlcNAc(b1-3)Gal(b1-4)GlcNAc(b1-3)Gal(b1-4)GlcNAc(b1-3)Gal(b1-4)GlcNAc(b1-2)[GlcNAc(b1-3)Gal(b1-4)GlcNAc(b1-3)Gal(b1-4)GlcNAc(b1-3)Gal(b1-4)GlcNAc(b1-6)]Man(a1-6)[GlcNAc(b1-3)Gal(b1-4)GlcNAc(b1-3)Gal(b1-4)GlcNAc(b1-3)Gal(b1-4)GlcNAc(b1-2)Man(a1-3)]Man(b1-4)GlcNAc(b1-4)[Fuc(a1-6)]GlcNAc
# In short: as §1
# GlcNAc(b1-3)Man = target: GlcNAc(b1-3)Man
# In short: as §1
# GlcNAc(b1-4)GlcNAc = target: GlcNAc(b1-4)GlcNAc
# In short: as §1
# [30] = target: Kdn(a2-3)Gal(b1-4)[Fuc(a1-3)]GlcNAc
# In short: as §1
# [31] = target: Man(a1-3)[Man(a1-6)]Man(a1-6)[Man(a1-3)]Man(b1-4)GlcNAc(b1-4)GlcNAc
# In short: as §1
# [32] = target: Neu5Ac(a2-3)Gal(b1-4)GlcNAc(b1-3)Gal(b1-4)GlcNAc
# In short: as §1
# [33] = target: Neu5Ac(a2-3)Gal(b1-4)GlcNAc(b1-3)Gal(b1-4)GlcNAc(b1-6)[Gal(b1-3)]GalNAc
# In short: as §1
# [34] = target: Neu5Ac(a2-6)Gal(b1-4)GlcNAc(b1-2)[Neu5Ac(a2-6)Gal(b1-4)GlcNAc(b1-4)]Man(a1-3)[GlcNAc(b1-4)][Neu5Ac(a2-6)Gal(b1-4)GlcNAc(b1-2)[Neu5Ac(a2-6)Gal(b1-4)GlcNAc(b1-6)]Man(a1-6)]Man(b1-4)GlcNAc(b1-4)GlcNAc
# In short: as §1
# [35] = target: Neu5Ac(a2-6)Gal(b1-4)GlcNAc(b1-3)Gal(b1-4)GlcNAc(b1-3)[Neu5Ac(a2-6)Gal(b1-4)GlcNAc(b1-3)Gal(b1-4)GlcNAc(b1-6)]GalNAc
# In short: as §1
# [36] = target: Neu5Ac(a2-6)Gal(b1-4)GlcNAc(b1-6)GalNAc
# In short: as §1
# [37] = target: Neu5Ac(a2-6)Gal(b1-4)GlcNAc6S
# In short: as §1
# [38] = target: Neu5Ac(a2-8)Neu5Ac(a2-8)Neu5Ac(a2-3)[GalNAc(b1-4)]Gal(b1-4)Glc
# In short: as §1
# [39] = target: Neu5Ac(a2-8)Neu5Ac(a2-8)Neu5Ac(a2-8)Neu5Ac(a2-3)[GalNAc(b1-4)]Gal(b1-4)Glc
# In short: as §1
# [40] = target: Neu5Ac(a2-8)Neu5Gc(a2-3)Gal(b1-4)GlcNAc
# In short: as §1
binder,measurement,setting,value
B1,glycan array binding signal (z-score),Fuc(a1-2)Gal(b1-4)Glc,-0.31
same,glycan array binding signal (z-score),[1],-0.143
same,glycan array binding signal (z-score),[2],-0.262
same,glycan array binding signal (z-score),[3],1.76
same,glycan array binding signal (z-score),[4],0.19
same,glycan array binding signal (z-score),[5],-0.185
same,glycan array binding signal (z-score),[6],17.9
same,glycan array binding signal (z-score),[7],-0.075
same,glycan array binding signal (z-score),[8],0.527
same,glycan array binding signal (z-score),[9],-0.314
same,glycan array binding signal (z-score),Gal(b1-3)Gal,-0.39
same,glycan array binding signal (z-score),Gal(b1-3)GalNAc,-0.25
same,glycan array binding signal (z-score),[10],0.364
same,glycan array binding signal (z-score),[11],0.113
same,glycan array binding signal (z-score),[12],-0.074
same,glycan array binding signal (z-score),[13],9.18
same,glycan array binding signal (z-score),[14],-0.273
same,glycan array binding signal (z-score),[15],-0.288
same,glycan array binding signal (z-score),[16],2.5
same,glycan array binding signal (z-score),[17],-0.34
same,glycan array binding signal (z-score),[18],0.755
same,glycan array binding signal (z-score),[19],2.73
same,glycan array binding signal (z-score),[20],3.44
same,glycan array binding signal (z-score),[21],2.11
same,glycan array binding signal (z-score),[22],-0.256
same,glycan array binding signal (z-score),[23],1.91
same,glycan array binding signal (z-score),Gal3S(b1-4)Glc,-0.16
same,glycan array binding signal (z-score),Gal6S(b1-4)GlcNAc6S,-0.34
same,glycan array binding signal (z-score),GlcA(b1-3)Gal,-0.428
same,glycan array binding signal (z-score),[24],-0.114
same,glycan array binding signal (z-score),[25],-0.049
same,glycan array binding signal (z-score),[26],-0.115
same,glycan array binding signal (z-score),[27],-0.128
same,glycan array binding signal (z-score),[28],-0.068
same,glycan array binding signal (z-score),[29],0.033
same,glycan array binding signal (z-score),GlcNAc(b1-3)Man,-0.006
same,glycan array binding signal (z-score),GlcNAc(b1-4)GlcNAc,-0.165
same,glycan array binding signal (z-score),[30],-0.287
same,glycan array binding signal (z-score),[31],-0.271
same,glycan array binding signal (z-score),[32],-0.265
same,glycan array binding signal (z-score),[33],0.652
same,glycan array binding signal (z-score),[34],0.217
same,glycan array binding signal (z-score),[35],-0.33
same,glycan array binding signal (z-score),[36],0.191
same,glycan array binding signal (z-score),[37],-0.355
same,glycan array binding signal (z-score),[38],-0.362
same,glycan array binding signal (z-score),[39],1.91
same,glycan array binding signal (z-score),[40],4.31
